# From PubChem BioAssay
# HT1080-NT tox: kills 2HG-producing HT-1080-NT fibrosarcoma cells | HT-1080-NT fibrosarcoma viability, CellTiter-Glo ATP luminescence, 48 h | Potency, µM (highest dose often 46.1 µM), for the others: at the top dose activity, negative = less viability, actives largely listed as cytotoxic | hit rate 1.6% among 360,000 | AID 686970;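 also: NT is the 2HG producing partner of a matched IDH1 knockdown line; 0% = DMSO-treated cells and -100% = media-only wells without cells; nearly all actives have a fitted effect of over 55% in size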
#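 Luminescent CellTiter-Glo readout after 48 hours of compound exposure at 37 degrees C defined viability of HT-1080-NT cells. Activity was normalized to DMSO wells and cell-free media wells; concentration-response curves were fitted and assigned curve classes.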
# HT1080 IDH1KD tx: HT-1080 IDH1 knockdown cell toxicity (counter line) | HT-1080 IDH1 knockdown viability, ATP luminescence, 48 h | Potency, µM (doses to about 46.1 µM), for inactives: at the highest dose activity, negative = toxicity, actives largely listed as cytotoxic | hit rate 2% among 360,000;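 also: 0% = DMSO wells and -100% = cell-free medium wells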
#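 After a 2 h attachment period, IDH1KD HT-1080 cells took pin-transferred compound for 48 h at 37 °C; ATP-based luminescence after 10 min room-temperature reagent incubation reported viability.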
# ATXN2 expr inh: ATXN2 expression inhibition. hit rate 0.72% among 360,000. HEK-293 ATXN2-luciferase reporter, luminescence, 24 h. Potency, µM (top dose mostly 57 µM), for the others: at the highest dose activity change, negative = inhibition, usual class: inhibitors. AID 1745845; also: % is scaled to controls: 0 for no effect and ±100 for the full control effect; nearly all actives have a fitted effect of over 55% in size
#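 qHTS (up to 57 uM final) was run with 24 h compound exposure of reporter cells at 37 °C. Each well was multiplexed: SteadyGlo luminescence measured ATXN2-luciferase expression after a fluorogenic Gly-Phe-AFC viability readout (25 uM final).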
# KB-3-1 tox: KB-3-1 parental cell cytotoxicity | hit rate 1.4% among 400,000 | KB-3-1 viability, CellTiter-Glo ATP luminescence, 72 h | Potency, µM (highest dose often 46.1 µM), hits mostly cytotoxic; also: % is scaled to controls: 0 for no effect and ±100 for the full control effect; nearly all actives have a fitted effect of over 60% in size
#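 Using CellTiter-Glo luminescence, growth of non-resistant KB-3-1 adenocarcinoma cells is assessed 72 h after pin-tool compound addition at 37 °C. Normalized responses across the concentration series yield fitted curves.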
# ATXN viability: cell viability loss in ATXN counter-screen; AID 651635; hit rate 0.49% among 400,000; S2 cells (HEK-293 line with an ATXN2-luciferase reporter) viability, CellTiter-Fluor protease fluorescence, 24 h; Potency, µM (top dose mostly 56.7 µM), usual class: cytotoxic; also: nearly all actives have a fitted effect of over 40% in size
# KB-V1 cytotox: KB-V1 MDR subline cytotoxicity. KB-V1 MDR cells viability, CellTiter-Glo, 72 h. hit rate 3.4% among 400,000. Potency, µM (series often up to 46.1 µM), usual class: cytotoxic. AID 1347076; also: % is scaled to controls: 0 for no effect and ±100 for the full control effect; nearly all actives have a fitted effect of over 60% in size
#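 KB-V1 cells (P-gp-expressing MDR subline of KB-3-1) in phenol-red-free DMEM with 10% FBS were exposed to library compounds over a concentration series for 72 h at 37 degrees C. Viability read by CellTiter-Glo luminescence; concentration-effect curves fitted after normalization.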
# The depositor's hits bear a star; i = inactive; ? = inconclusive; · = no result given; [ ] = remark or other dose. Shown are actives, neighbours in structure and some others; about 6.2% of the full set was active somewhere. Calls follow the shape of the dose curve; as a rule, active = well fitted curve in the direction sought with a large enough effect; inconclusive = small, poorly fitted or top-dose-only effect, or another doubt; inactive = no such curve, though single readings can be large; an effect the other way counts as inactive or inconclusive. Potency is read from the fitted curve at half-maximal effect.
SMILES,HT1080-NT tox,HT1080 IDH1KD tx,ATXN2 expr inh,KB-3-1 tox,ATXN viability,KB-V1 cytotox
Cc1ccc(NS(=O)(=O)c2ccc3[nH]c4c(c3c2)CCCCCC4)cc1,·,·,?,?,?,i
CCOC(=O)CS(=O)(=O)c1nc(-c2ccccc2)cc(C(F)(F)F)n1,9.2µM*,6.51µM*,-31.8%,13µM*,i,?
COc1ccc(C(=O)Nc2ccc(N(C)Cc3ccccc3)c(C(=O)O)c2)cc1,·,·,7.6%,i,i,i
Cn1c(/C=N/NC(=O)c2ccccc2)nc2ccccc21,10µM*,?,-28.8%,i,i,?
Cc1cc(C(=O)NCC2CCC3(CCN(Cc4cccc(F)c4F)CC3)O2)n(C)n1 (stereo not given),·,·,·,·,i,·
COC(=O)c1ccc(C2C=C(c3ccc(Cl)cc3)Nc3nc4ccccc4n32)cc1 (stereo not given),·,·,?,i,?,i
O=C(Nc1ccccc1N1CCCCC1)c1ccc(F)c(S(=O)(=O)N2CCOCC2)c1,-17.2%,-12.7%,-35.5%,?,i,i
c1coc(CNc2c3c(nc4ncnn24)CCCC3)c1,4.9%,5.8%,0.4%,i,?,i
CC1CCN(C(=O)CN2CCSc3ccccc32)CC1,·,·,8.6%,i,?,i
C(=C/c1ccnc2nc(SC/C=C/c3ccccc3)nn12)/c1ccccc1,-17.3%,-0.7%,-12.9%,i,i,16.4µM*
CCOc1cc(CNCc2ccncc2)cc(Br)c1OCc1ccc(F)cc1,?,11.2µM*,?,i,?,?
O=C(Nc1nc2ccccc2s1)c1cccc(S(=O)(=O)N2CCc3ccccc32)c1,?,-24.9%,3.2%,?,i,?
CCCCC(=O)Nc1cccc(NC(=O)c2ccccc2Br)c1,2.1%,-1.4%,-10.2%,i,i,5.17µM*
O=C(C1CN(C(=O)c2cc3cc(Cl)ccc3o2)c2ccccc2O1)N1CCCCC1 (stereo not given),0.3%,-14.7%,-8.7%,?,i,20.6µM*
Cc1ccc(Cn2c(=N)n(CC(O)COc3ccccc3)c3ccccc32)cc1 (stereo not given),-20.8%,?,-23.9%,i,i,16.4µM*
Cc1ccc(N(C(=O)CNC(=O)c2ccco2)C(C(=O)NC2CCCCC2)c2cccnc2)cc1C (stereo not given),8.5%,2.8%,7.0%,i,i,i
c1ccc(N2CCN(c3nc4cc5c(cc4s3)OCCO5)CC2)cc1,6.4%,2.3%,14.4%,?,i,2.59µM*
COc1cc2nccc(Oc3ccc(NC(=O)NC4CC4)c(Cl)c3)c2cc1C(N)=O,·,·,3.43µM*,·,·,·
CC(C)=CCC[C@@](C)(O)[C@H]1CC=C(C)CC1,·,·,27.8%,·,i,·
O=C(N/C(=C/c1ccco1)C(=O)N1CCCCCC1)c1cccs1,-6.7%,?,-3.4%,i,i,20.6µM*
O=C(CSc1nn(-c2ccccc2)c(=S)s1)Nn1cnnc1,5.6%,2.4%,-5.5%,i,i,i
CC[n+]1c2ccccc2cc2ccccc21,·,·,·,?,·,i
Cc1cc(C)c(-c2csc(Cc3nc(-c4cc5ccccc5oc4=O)cs3)n2)cc1C,-3.2%,-9.1%,-21.0%,23.1µM*,i,?
O=C1CC2(CCCC2)CC(=O)N1,·,·,7.8%,·,i,·
COc1ccc(Nc2nc(NCC3CCCO3)c3ccccc3n2)c(OC)c1 (stereo not given),?,?,-27.3%[11.3 µM],i,?,i
SMILES,HT1080-NT tox,HT1080 IDH1KD tx,ATXN2 expr inh,KB-3-1 tox,ATXN viability,KB-V1 cytotox
O=C(N/N=C/c1c[nH]c2ccccc12)c1cc(-c2cccc3ccccc23)n[nH]1,?,8.2µM*,-3.6%,?,i,i
COc1ccccc1N1C(=O)N(C(C)=O)C2C1Nc1ccccc1N2C (stereo not given),15.8µM*,-27.9%[9.24 µM],25.1µM*,i,i,i
Cc1cnc(-n2ncc(C(=O)NCc3ccccn3)c2C2CC2)nc1-c1cccs1,·,·,·,·,i,·
CCc1cccc(CC)c1NC(=O)C1CN(S(=O)(=O)c2ccccc2)CCN1S(=O)(=O)c1ccccc1 (stereo not given),5.7%,17.4%,2.7%,i,?,i
CCc1nnc(NC(=O)CSc2nnc(-c3ccncc3)n2C)s1,15.7%,9.0%,?,i,i,i
[O-][n+]1cccc(/C(Cl)=N/OC[C@@H](O)CN2CCCCC2)c1,·,·,13.6%,·,i,·
Cc1cc(C)cc(NC2=CC(=O)CC(c3ccco3)C2)c1 (stereo not given),-1.6%,-12.0%,-1.1%,i,?,16.4µM*
O=C(Nc1ccc(SC(F)F)cc1)c1cc(-c2ccc3c(c2)OCCO3)on1,·,·,6.1%,i,i,i
CC(C)c1ccc(S(=O)(=O)Nc2cc3c(cc2NCc2ccccc2)n(C)c(=O)n3C)cc1,·,·,46.1%,23.1µM*,i,?
COC(=O)c1ccc(NC(=O)Nc2ccccc2F)cc1,-29.0%,-29.0%,22.5%,?,i,i
CSc1ccc(CNCc2c(C(=O)O)c(C)n(Cc3ccc(F)cc3Cl)c2C)cc1,·,·,5.0%,i,?,i
COc1ccc(N2C(=O)CSC23C(=O)N(Cc2ccc(C)cc2)c2ccccc23)cc1Cl (stereo not given),·,·,-18.3%,?,i,18.4µM*
COc1ccc(/C(=N/Nc2ncnc3ccccc23)C(=O)O)cc1,23.1µM*,23.1µM*,-9.0%,i,i,i
CC1(C)CC(=O)C2=C(C1)Oc1nc3ccccc3cc1C2C(C#N)C#N (stereo not given),18.4µM*,23.1µM*,-10.1%,20.6µM*,?,?
Cc1cccc(CNC(=O)c2cnn(-c3ncc(C)c(-c4ccc(F)cc4)n3)c2C)n1,·,·,·,·,i,·
CC(C)(C)NC(=O)NC(=O)CSc1ncc(C(F)(F)F)cc1Cl,9.9%,-3.8%,-11.0%,i,i,13µM*
CCCCN(CC)S(=O)(=O)c1ccc(C(=O)N(CCCN(C)C)c2nc3cc(C)cc(C)c3s2)cc1,20.6µM*,?,?,?,?,25.9µM*
CCOc1ccc(N(C(C)C(=O)NCCSc2ccc(Cl)cc2)S(C)(=O)=O)cc1 (stereo not given),·,·,-30.8%,?,i,i
O=C(c1cccc(S(=O)(=O)N2CCN(c3ccc(F)cc3)CC2)c1)N1CCCC(C(F)(F)F)C1 (stereo not given),16.4µM*,?,?,?,i,?
Cc1ccc(NC(=O)c2c(C)noc2-c2snnc2C)cc1,-26.1%,?,-13.7%,?,?,?
Cn1nnc2c[n+](CC(=O)c3ccc(Cl)cc3)cc(Br)c21,?,?,-22.8%,?,i,i
